# From PubChem
# CYP2C9 inhib: blockers of cytochrome P450 2C9 activity – biochemical, luminescence, ADME assay, primary screen. P11712. CYP2C9 Supersomes, luciferin-H conversion. inhibition, % at 5 µM. actives 20% (n = 96,000). AID 777, 2007;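 active means blocking of liver enzyme CYP2C9 beyond about 50% at 5 µM, limit read from the data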
# CYP2C19 inh: blockers of cytochrome P450 2C19 activity – biochemical, luminescence, ADME assay, primary screen | actives 21% (n = 96,000) | inhibition, % at 5 µM | CYP2C19 Supersomes, luciferin-H EGE luminescence, 30 min;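 active means CYP2C19 inhibition above a set limit at 5 µM in the primary screen, cut at about 50% in these data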;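 further: plate controls were negative control wells for no effect and 2.5 mM tranylcypromine positive control for full effect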
# Target sequence (P33261 whole entry, looked up): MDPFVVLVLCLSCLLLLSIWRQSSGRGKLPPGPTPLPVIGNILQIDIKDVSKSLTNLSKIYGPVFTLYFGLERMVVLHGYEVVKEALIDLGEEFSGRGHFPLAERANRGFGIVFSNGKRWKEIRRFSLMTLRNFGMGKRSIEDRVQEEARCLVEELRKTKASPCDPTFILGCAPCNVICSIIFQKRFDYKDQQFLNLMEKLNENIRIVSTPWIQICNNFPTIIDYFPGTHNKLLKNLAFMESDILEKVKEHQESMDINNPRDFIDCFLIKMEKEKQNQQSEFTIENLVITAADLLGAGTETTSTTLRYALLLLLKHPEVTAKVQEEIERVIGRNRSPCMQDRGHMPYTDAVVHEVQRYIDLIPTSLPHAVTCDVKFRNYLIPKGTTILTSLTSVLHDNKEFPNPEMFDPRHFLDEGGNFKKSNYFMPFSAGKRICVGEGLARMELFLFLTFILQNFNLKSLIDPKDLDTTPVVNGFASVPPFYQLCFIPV
# PLAP act: PLAP enzyme activators, biochemical, luminescence, HTS | Alkaline phosphatase, placental type (Homo sapiens), P05187 | purified PLAP enzyme, luminescent substrate read-out; stronger effect = higher value | activation fold at 20 µM | actives 1.2% (n = 96,000); in the data active means activation fold above about 2
# CYP2C9 act: human CYP2C9 activators, primary screen, biochemical, luminescence; Cytochrome P450 2C9 (Homo sapiens), P11712; recombinant CYP2C9, luciferin-H conversion; stronger effect = higher value; factor 1 = untreated enzyme, 0 = blocked; actives 1.4% (n = 96,000); activation factor at 5 µM;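 active means activation factor of 2 or more for CYP2C9 at a 5 µM dose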;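 further: 0 = sulfaphenazole-blocked wells and 1 = vehicle-only wells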
# CYP2C19 act: human CYP2C19 activators, primary screen, biochemical, luminescence; activation factor at 5 µM; AID 1025, 2008; Cytochrome P450 2C19 (Homo sapiens), P33261; 96,000 tested, under 10 active; recombinant CYP2C19, luciferin-H EGE luminescence; stronger effect = higher value; 0 = fully inhibited enzyme, 1 = untreated enzyme;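 active means activation factor of at least 2 at 5 µM in the primary screen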;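 further: 0 = wells with 2.5 mM tranylcypromine and 1 = vehicle-only wells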
# Numbers without * were called inactive; ! = repeats disagree. Hits are enriched below; roughly 31% of the tested compounds scored in any of these assays.
SMILES,CYP2C9 inhib,CYP2C19 inh,PLAP act,CYP2C9 act,CYP2C19 act
Cc1cc(C(=O)CSCCCn2c(=O)[nH]c3ccccc32)c(C)n1C,-17,33,1.4,1.2,0.7
CCCCNc1nc(N(C)c2ccccc2)nc(-n2ccnc2)n1,84*,85*,1,0.2,0.1
CC1CCC/C(=N\NC(=S)NCc2ccccc2)C1 (stereo not drawn),85*,82*,1,0.1,0.2
O=C(CCNS(=O)(=O)c1cccc2nonc12)NC1CCCc2ccccc21 (stereo not drawn),-138,28,0.8,2.4*,0.7
CC(=O)Nc1nc2ccccc2n1CCOc1ccccc1Cl,13,60*,1.2,0.9,0.4
CO/N=C(\C)c1ncc(C(F)(F)F)cc1N1CCOCC1,-28,-23,1.1,1.3,1.2
COc1ccc2cc(C(c3nnnn3Cc3ccc(F)cc3)N3CCCCCC3)c(=O)[nH]c2c1 (stereo not drawn),11,6,1.7,0.9,0.9
CCOc1ncccc1C(=O)OCC(=O)NCCc1ccccc1,16,68*,0.8,0.8,0.3
O=C(OCC1COc2ccccc2O1)c1c(F)cccc1F (stereo not drawn),84*,97*,0.7,0.2,0
COc1ccc(CCNC(=O)C2CCN(S(C)(=O)=O)CC2)cc1,9,10,1.1,0.9,0.9
CC(=O)Nc1ccc(-c2csc(NC(=O)c3ccc(C)o3)n2)cc1,38,52*,0.8,0.6,0.5
Cc1cc(Cl)c(S(=O)(=O)N/N=C/c2ccc3c(c2)OCO3)c(Cl)c1,96*,39,1.2,0,0.6
O=CNCC(=O)NC1CCCCCC1,11,3,1.1,0.9,1
CCOc1ccc2nc(SCC(=O)Nc3ccc4c(c3)OCCO4)[nH]c2c1,91*,61*,2.1*,0.1,0.4
COc1ccc2c(c1)OC(O)(C(F)(F)F)CC2=O (stereo not drawn),13,20,1.1,0.9,0.8
C/C(=N\NC(=S)Nc1ccc(F)cc1)C1CC1,57*,69*,1.1,0.4,0.3
COC(=O)c1ccc(/C=C(\C#N)c2nc3ccccc3s2)cc1,25,20,1,0.8,0.8
CCOC(=O)CSc1nc2c(c(=O)n(C)c(=O)n2C)n1CCCc1ccccc1,73*,57*,1.6,0.3,0.4
O=[N+]([O-])c1ccc(O)c(-c2nc(-c3ccccc3)c(-c3cccs3)[nH]2)c1,92*,11,1.3,0.1,0.9
Cc1ccnc(SCCn2c(N3CCN(Cc4ccccc4)CC3)nc3c2c(=O)[nH]c(=O)n3C)n1,78*,83*,1.8,0.2,0.2
COc1ccc(C2=NCN(c3ccc(C)cc3)C(=S)N2)cc1,-8,-15,0.9,1.1,1.1
COc1ccc(Cl)cc1C(=O)NNC(=O)c1cccnc1,-38,-3,1,1.4,1
CCOc1ccc(C(=O)Nc2ccc3c(c2)OCO3)cc1OCC,-15,-6,0.8,1.1,1.1
Cc1ccc2c(c1)N(CC(=O)NC1CCCc3ccccc31)C(=O)CO2 (stereo not drawn),2,47,1,1,0.5
O=C(CSc1nnc(Cc2cccs2)n1-c1ccccc1)NC1CCCCC1,72*,55*,1.4,0.3,0.5
SMILES,CYP2C9 inhib,CYP2C19 inh,PLAP act,CYP2C9 act,CYP2C19 act
CCC(=O)Nc1nnc(Sc2ccc(N(C)C)cc2)s1,-38,96*,1,1.4,0
Cc1cc(C(=O)N2CCN(c3ccccn3)CC2)no1,-4,26,0.9,1,0.7
COCCn1nnnc1C(c1ccc(OC)c(OC)c1)N1CCc2ccccc21 (stereo not drawn),69*,74*,1.2,0.3,0.3
O=C(CN1C(=O)COc2ccccc21)N1CCN(c2ccccc2F)CC1,-3,44,1,1,0.6
Fc1cccc(Cl)c1-c1nnc2ccc(N3CCOCC3)nn12,49,42,1,0.5,0.6
Cn1c(C(O)c2ccccc2)nc(Cl)c1Cl (stereo not drawn),12,70*,0.8,0.9,0.3
Cc1ccc(SCC(=O)NCCC2=CCCCC2)cc1,51*,60*,0.9,0.5,0.4
COc1cc(C(=O)Nc2cccc(-c3nc4ncccc4o3)c2C)cc(OC)c1OC,-1,-5,1.1,1,1
CCn1c(CNC(=O)Cc2ccc(OC)cc2)nnc1SCC(=O)NC1CCCCC1,27,14,1.3,0.7,0.9
CS(=O)(=O)N(CC(=O)Nc1ccccc1C(=O)NCc1ccccc1)c1ccc2c(c1)OCCO2,94*,36,1.6,0.1,0.6
CCOC(=O)C1CN(S(=O)(=O)c2ccc(C)cc2)C1,-3,24,0.9,1,0.8
Cc1cc(C)c(C(N)=O)c(NC(=O)Nc2ccccc2Cl)n1,16,2,0.9,0.8,1
O=C(C(Cc1ccccc1)n1cccc1)N1CCc2ccccc21 (stereo not drawn),19,7,0.9,0.8,0.9
O=C(CSCc1ccccc1)NCc1ccc2c(c1)OCO2,91*,54*,0.7,0.1,0.5
Cc1ccc(C)c(S(=O)(=O)Nc2ccc(O)cc2)c1,14,72*,1,0.9,0.3
CC(C)(C)NC(=O)CN(Cc1cccnc1)C(=O)c1csnn1,10,28,0.9,0.9,0.7
C=CCn1c(CC(=O)OC)csc1=Nc1ccc(C(C)=O)cc1,43,78*,1.4,0.6,0.2
Cc1ccc(NC(=O)NCCCN2CCCC2=O)cc1,-4,-4,0.9,1,1
CCc1sc(NC(=O)COC)nc1-c1ccccc1,57*,75*,1.5,0.4,0.2
O=c1c(C(c2nnnn2C2CCCCC2)N2CCCCC2)coc2ccc(Cl)cc12 (stereo not drawn),28,52*,1,0.7,0.5
O=C(c1ccccc1F)N1CCN(CC2CC3C=CC2C3)CC1 (stereo not drawn),6,69*,1.1,0.9,0.3
CCOC(=O)C1=NN(c2cccc(C)c2)C2(S1)SC(C(C)=O)=C(C)N2c1ccccc1 (stereo not drawn),80*,47,1.5,0.2,0.5
Cc1cc(C)nc(Sc2ccc(/C=C(\C#N)C(=O)Nc3ccccc3)o2)n1,42,31,0.9,0.6,0.7
N#Cc1nc(-c2ccc(OCc3ccccc3)cc2)oc1N1CCOCC1,4,40,1.2,1,0.6
COc1cc(OC)cc(C(=O)NC(C(=O)NCCN(C)C)C23CC4CC(CC(C4)C2)C3)c1 (stereo not drawn),2,93*,1.6,1,0.1
CCn1cc(SCC(=O)NCc2ccc3c(c2)OCO3)c2ccccc21,23,97*,0.9,0.8,0
CCc1nnc(NC(=O)Cn2nnc(-c3ccccc3F)n2)s1,66*,11,0.9,0.3,0.9
COc1cc(/C=C(\C#N)c2nc3ccc(C)cc3[nH]2)c([N+](=O)[O-])cc1OC,37,31,1.1,0.6,0.7
CC(=NC(C)C)C1=C(O)CCC1=O,13,1,1,0.9,1
